Rows were chosen to be rich in hits. Some 2.3% of all compounds tested hit in one or more screens of this group.
TRPV1 potentiator = HTS Assay for Compounds that Act as Potentiators of the Vanilloid Receptor 1 | actives 0.02% (n = 320,000) | potentiation, % at 8.33 µM | AID 540277, 2011 | TRPV1-expressing cells, Fluo-8 calcium influx, capsaicin EC20 potentiation; in the data active = potentiation above about 80%; inconclusive = between about 30% and that limit; note: 0% is about no effect
Target sequence (Q8NER1 whole entry, looked up): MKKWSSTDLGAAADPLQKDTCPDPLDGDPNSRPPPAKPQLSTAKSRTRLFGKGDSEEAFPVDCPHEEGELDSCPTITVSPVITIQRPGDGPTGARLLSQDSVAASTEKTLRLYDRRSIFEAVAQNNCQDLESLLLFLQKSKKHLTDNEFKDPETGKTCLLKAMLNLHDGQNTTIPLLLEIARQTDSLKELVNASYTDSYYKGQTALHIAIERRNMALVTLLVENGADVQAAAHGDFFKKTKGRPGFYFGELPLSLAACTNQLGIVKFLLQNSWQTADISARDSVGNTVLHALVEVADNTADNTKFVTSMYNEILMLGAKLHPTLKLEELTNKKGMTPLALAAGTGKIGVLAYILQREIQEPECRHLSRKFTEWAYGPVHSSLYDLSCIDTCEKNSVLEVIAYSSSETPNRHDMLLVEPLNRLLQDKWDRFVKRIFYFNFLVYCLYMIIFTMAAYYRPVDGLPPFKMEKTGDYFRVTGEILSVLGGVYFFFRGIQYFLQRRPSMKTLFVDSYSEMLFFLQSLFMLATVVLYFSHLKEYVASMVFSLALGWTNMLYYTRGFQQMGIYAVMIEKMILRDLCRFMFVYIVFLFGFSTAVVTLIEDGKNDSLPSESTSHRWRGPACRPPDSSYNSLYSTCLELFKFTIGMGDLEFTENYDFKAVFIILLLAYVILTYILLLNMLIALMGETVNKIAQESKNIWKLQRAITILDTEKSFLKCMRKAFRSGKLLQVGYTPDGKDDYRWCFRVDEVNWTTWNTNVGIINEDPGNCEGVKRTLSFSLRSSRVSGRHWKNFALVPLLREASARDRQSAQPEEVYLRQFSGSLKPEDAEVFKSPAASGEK
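Fluo-8 calcium influx in TRPV1-expressing cells, kinetic read (ex 480/em 520 nm). Compound added and read 3 min for agonist activity, followed by capsaicin at EC20 final and 2 min further read for enhancement.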
Giardia kill = Small Molecules that selectively kill Giardia lamblia: qHTS; activity change, % at 7.66 µM, hits read low; Giardia lamblia trophozoite viability; AID 540267, 2011; actives 0.15% (n = 340,000); in the data active = activity change below about -80%; inconclusive = between about -30% and that limit;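 note: parasites exposed to compound for two days anaerobically before the ATP read; % is set by controls: 0 for no effect and ±100 for the full control effect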
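Viability, read as ATP luminescence: trophozoites at 100 cells/well, compound added, 48 hrs anaerobic at 37 deg C, then 15-30 min room-temperature development before reading.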
TRPV1 ag = HTS Assay for Compounds that Act as Agonists of the Vanilloid Receptor 1 | TRPV1-expressing cells, Fluo-8 calcium influx, agonist mode | actives 0.19% (n = 320,000) | activation, % at 8.33 µM | AID 540275, 2011; in the data active = activation above about 80%; inconclusive = between about 30% and that limit; note: 0% is about no effect
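Fluo-8 calcium influx in TRPV1-expressing cells, kinetic read (ex 480/em 520 nm). Compound added and read 3 min for agonist activity, followed by capsaicin at EC20 final and 2 min further read for enhancement.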
FUS yeast rescue = qHTS for Suppressors of FUS Proteinopathy: Primary screen using FUS-linked yeast assay | actives 0.24% (n = 390,000) | S. cerevisiae FUS-expressing, growth rescue, OD600, 24 h | Potency, µM (doses to about 76.6 µM), actives largely listed as activators;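 note: potency is the fitted concentration of half-maximal effect; plate controls were DMSO vehicle for no effect and reference control for full effect; nearly all actives have a fitted effect of over 55% in size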
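FUS-expressing yeast, raffinose-pregrown, induced in 2% galactose minimal medium at OD 0.005; compounds in a dilution series, 24hr at 30C. Growth restoration read as absorbance at 600 nm. CP55940 positive control, DMSO negative.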
ELG1 DNA repair = qHTS screen for small molecules that inhibit ELG1-dependent DNA repair in human embryonic kidney (HEK293T) cells expressing luciferase-tagged ELG1; actives 2.3% (n = 330,000); Potency, µM (doses to about 46.1 µM), for inactives: at the top dose activity change, negative = inhibition, usual class: inhibitors; HEK293T ELG1-luciferase reporter, luminescence, 16 h; DNA damage induced by 5-fluorouridine; note: potency is the fitted concentration of half-maximal effect; % is set by controls: 0 for no effect and ±100 for the full control effect; nearly all actives have a fitted effect of over 55% in size
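Reporter activity after DNA damage by 5-fluorouridine is monitored. Compound-treated cells incubate 16 hr at 37 °C, then ONE-Glo is added for 30 min before luminescence reading.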
* hit, by the source's call; i = inactive; u = inconclusive; x = no result given. Unless noted, calls come from the whole dose curve; as a rule, active = well fitted curve in the direction sought with a large enough effect; inconclusive = small, poorly fitted or top-dose-only effect, or another doubt; inactive = no such curve, though single readings can be large; an effect the other way counts as inactive or inconclusive.

SMILES	TRPV1 potentiator	Giardia kill	TRPV1 ag	FUS yeast rescue	ELG1 DNA repair
CC1=C(C(=O)OCC2CCCCC2)C(c2ccc(Cl)cc2)CC(=O)N1 (configuration not stated)	x	x	x	i	x
NC(=O)c1ccsc1NC(=O)c1ccc([N+](=O)[O-])o1	x	-95*	x	i	14%
CCOc1ccc(N2CC(O)Cn3c2nc2c3c(=O)n(CCCc3ccccc3)c(=O)n2C)cc1 (configuration not stated)	8	-22	7	i	u
O=C(Nc1nc(-c2ccccc2)cs1)c1ccc(N2CCOCC2)c([N+](=O)[O-])c1	-6	4	4	i	3.7µM*
COc1ccc(CN2CCc3c(c(=O)n4ncc(C(=O)N5CCN(c6ccccc6F)CC5)c4n3C)C2)cc1	x	x	x	i	x
CCOC(=O)Cn1c(=O)n(CC2CCCO2)c2nc(-c3ccc(OCC)cc3)nc(C(N)=O)c21 (configuration not stated)	x	x	x	i	x
CCC(=O)N1CCN(c2ccc(NC(=O)COc3ccc(C)cc3C)cc2)CC1	2	-1	6	i	-9%
COc1ccccc1CNC(=O)c1ccc(CN2CC(=O)N3CCCCC3C2=O)cc1 (configuration not stated)	x	x	x	i	x
Cc1ccc(-c2nnc(Nc3ccc(O)cc3)c3ccccc23)cc1S(=O)(=O)N1CCCCC1	x	x	x	i	x
Nc1cc2c3ccccc3ccc2c2ccccc12	x	-3	x	i	x
COc1cc(-c2nc3nc[nH]n3c2Nc2ccc(C(C)C)cc2)ccc1O	x	x	x	i	x
CCCc1nc2ccc(NC(=O)c3cccs3)cc2c(=O)n1Cc1ccc(Cl)cc1	4	0	8	i	16µM*
CCc1nn2c(=O)cc(COC(=O)c3ccccc3)nc2s1	x	x	x	i	x
CCOc1cc(S(=O)(=O)n2cc(-c3ccc(F)cc3)c(N)n2)cc(OCC)c1OCC	-4	-10	u	i	15µM*
CC(C)Cn1c(N)c(C(=O)COC(=O)c2ccc(Cl)cc2)c(=O)n(C)c1=O	16	-3	1	i	18µM*
O=C(Nc1ccc2c(c1)OCCO2)C(C1CC1)n1c(=O)c(-c2ccco2)nc2ccccc21 (configuration not stated)	x	x	x	i	x
COc1ccc(-c2nc3ccc(C)cn3c2NCc2ccccc2)cc1SC1CCCCC1	u	3	u	i	u
COc1cccc(-c2ccnc3c(-c4ccc(F)cc4)c(C)nn23)c1	x	x	x	i	x
COCCNC(=O)CNC(=O)c1nn(-c2ccc(OC)c(Cl)c2)c(=O)c2ccccc12	-11	0	-5	i	-22%
CCN(C(=O)CSc1nc2cc(C(=O)OC)ccc2c(=O)n1Cc1ccco1)c1cccc(C)c1	u	16	-5	u	7.3µM*
COc1ccc(C(=O)C2CCN(C(=S)NCCc3ccc(OC)c(OC)c3)CC2)cc1	5	-26	-3	i	21µM*
CCC(=O)NC(c1cccs1)c1ccc2cccnc2c1O (configuration not stated)	2	5	0	u	3.7µM*
CC(=O)N1N=C(c2c(-c3ccccc3)c3cc(C)ccc3[nH]c2=O)CC1c1ccco1 (configuration not stated)	5	-12	1	i	23µM*
O=C(NCc1cccnc1)/C(=C\c1ccc(-c2ccc(Br)cc2)o1)S(=O)(=O)c1ccccc1	1	-21	-1	i	21µM*
CC1(C)Cc2ccccc2C(/C(=N\Nc2cccc(Cl)c2)C(N)=O)=N1	-10	-6	8	u	16µM*
COc1ccc(-n2cc(CN3CCCC3)c(-c3cccc(F)c3)n2)cc1	-3	6	16	i	7%
COc1ccc(-n2c(SCC(=O)Nc3nccs3)nc3sc4c(c3c2=O)CCN(C)C4)cc1	-5	2	1	28µM*	1%
COc1ccccc1CNC(=O)c1cc2c(=O)oc3ccc(C)cc3c2s1	x	x	x	i	x
COc1cc(Cl)ccc1NC(=O)COc1ccccc1C(=O)N1CCN(c2ccc(O)cc2)CC1	6	2	3	u	13µM*
COc1ccc(C(=O)Nc2ccc(C(=O)O)cc2NC(=O)c2ccc(OC)cc2)cc1	7	-11	-2	i	u

High-throughput results deposited in PubChem BioAssay by National Center for Advancing Translational Sciences (NCATS).
